This is a sample that favours compounds with a hit; in the whole collection about 19% have one here.
DT40 TDP1 CPT: DT40-hTDP1 cell growth loss with CPT; chicken DT40 Tdp1-/-;hTDP1 cells + 20 nM CPT, ATP luminescence, 48 h; AID 686979; 420,000 tested, 12% active; Potency, µM (titrated, usually from 46.2 µM), without a hit: at the top dose activity change, negative = growth inhibition, actives largely listed as inhibitors; also: potency is read from the fitted curve at half-maximal effect; nearly all actives have a fitted effect of over 55% in size
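Cell growth measured by CellTiter-Glo luminescence after a minimum 48 h, 37 C compound exposure with 20 nM CPT in Tdp1-knockout DT40 cells stably expressing hTDP1, seeded 400/well; qHTS titration format.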
HT1080 IDH1KD tx: toxicity to HT-1080 IDH1 knockdown cells (counter line); AID 686971; 360,000 tested, 2% active; Potency, µM (series often up to 46.1 µM), for the others: at the top dose activity, negative = toxicity, usual class: cytotoxic; HT-1080 IDH1 knockdown viability, ATP luminescence, 48 h;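 also: potency is read from the fitted curve at half-maximal effect; 0% = DMSO wells and -100% = cell-free medium wells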
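Assay cells: HT-1080 with IDH1 knockdown, 750 per well, RPMI/5% FBS. Exposure: 48 h at 37 °C following 2 h pre-incubation. Read: CellTiter-Glo luminescence; fitted concentration-response, curve class assigned.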
ELG1 repair inh: blocks ELG1-dependent DNA repair in HEK293T cells. HEK293T ELG1-luciferase reporter, luminescence, 16 h; DNA damage induced by 5-fluorouridine. Potency, µM (series often up to 46.1 µM), without a hit: at the top dose activity change, negative = inhibition, most hits filed as inhibitors. 330,000 tested, 2.3% active; also: potency is read from the fitted curve at half-maximal effect; nearly all actives have a fitted effect of over 55% in size
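5-Fluorouridine DNA damage + compound/DMSO, 2,000 cells/well, 16 h, 37 °C/5% CO2. ONE-Glo, 30 min RT, luminescence. Readout = decrease in reporter signal.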
IL1B secr inh: inhibitors of inflammasome signaling (IL-1 beta secretion). THP-1 LPS/ATP IL-1B secretion, AlphaLISA, 16 h; active compounds read low. 360,000 tested, 4.7% active. activity change, % at 57.5 µM; in the data active = activity change below about -50%; inconclusive = mostly about -30% to -49%
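THP-1 cells pretreated 1 hr with compounds (up to 57.5 uM final), then stimulated with LPS (250 ng/mL final) plus ATP (1.25 mM final); secreted IL-1B measured by AlphaLISA after 16 hr, decreased signal indicating inhibition.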
HT1080NT lethal: kills 2HG-producing HT-1080-NT fibrosarcoma cells | Potency, µM (top dose mostly 46.1 µM), for the others: top-dose activity, negative = less viability, usual class: cytotoxic | AID 686970 | HT-1080-NT fibrosarcoma viability, CellTiter-Glo ATP luminescence, 48 h | 360,000 tested, 1.6% active;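 also: NT is the 2HG producing partner of a matched IDH1 knockdown line; potency is read from the fitted curve at half-maximal effect; 0% = DMSO-treated cells and -100% = media-only wells without cells; nearly all actives have a fitted effect of over 55% in size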
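Compounds were tested in concentration-response format on HT-1080-NT cells for 48 hours at 37 degrees C. Cell viability came from CellTiter-Glo luminescence; curves were classified by r2, response magnitude and activity.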
DT40 TDP1 no CPT: qHTS for Inhibitors of human tyrosyl-DNA phosphodiesterase 1 (TDP1): qHTS in cells in absence of CPT; DT40 Tdp1-/- hTDP1 cells, no CPT, ATP luminescence, 48 h; Potency, µM (doses to about 46.2 µM), for inactives: at the top dose activity change, negative = growth inhibition, actives largely listed as inhibitors; 420,000 tested, 15% active; AID 686978, 2013; also: potency is read from the fitted curve at half-maximal effect; nearly all actives have a fitted effect of over 55% in size
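No-CPT arm: Tdp1-/-;hTDP1 DT40 cells (400/well) plus compounds, incubated ≥48 hr at 37 °C. Readout CellTiter-Glo luminescence.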
* marks the source's active call; other numbers are inactive results; ? = inconclusive; . = no result shown. Unless noted, calls follow the shape of the dose curve; as a rule, active = well fitted curve in the direction sought with a large enough effect; inconclusive = small, poorly fitted or top-dose-only effect, or another doubt; inactive = no such curve, though single readings can be large; an effect the other way counts as inactive or inconclusive. Unless noted, % is scaled to controls: 0 for no effect and ±100 for the full control effect.

SMILES	DT40 TDP1 CPT	HT1080 IDH1KD tx	ELG1 repair inh	IL1B secr inh	HT1080NT lethal	DT40 TDP1 no CPT
CCCCn1c(O)c(C(C)=NC(Cc2c[nH]c3ccccc23)C(=O)OC)c(=O)[nH]c1=O (configuration not stated)	-2%	-4%	?	34	4%	-20%
Fc1ccc(CNCCc2ccccc2)cc1	?	1%	8%	-20	-3%	-11%
CCc1ccc(-c2nc(CN3CCCC(C(=O)NCc4ccc(C)cc4)C3)c(C)o2)cc1 (configuration not stated)	8.2µM*	.	.	.	.	5.8µM*
O=C(NCc1cccnc1)NC1CCCCC1	-11%	-5%	.	-2	0%	-8%
O=[N+]([O-])c1ccc(O)c([N+](=O)[O-])c1	?	-24%	.	43	-19%	?
CCOC(=O)N1CCN(CC(O)COCCC23CC4CC(CC(C4)C2)C3)CC1 (configuration not stated)	12µM*	-18%	-14%	-4	-25%	29µM*
Oc1c(Cl)cccc1Cc1cc(Cl)cc(Cl)c1O	?	?	.	?	?	21µM*
COC(=O)N1Cc2ccccc2-n2nncc2C1	?	16%	.	8	7%	?
Cc1cccc(NC(=O)c2ncn3c2C(=O)NC[C@H]3C)c1	-24%	-1%	.	-9	0%	?
CCn1cc2nc(SCc3c(F)cccc3Cl)n(CCc3ccccc3)c(=O)c2n1	15µM*	.	.	.	.	23µM*
CN(C)c1cccc2c(C#N)ccc(N(C)C)c12	-1%	-2%	-4%	9	-13%	-20%
C/C(=N\N1CCN(C)CC1)c1c(O)[nH]c(=O)[nH]c1=O	7%	1%	27%	6	9%	10%
COc1cc(C(=S)N2CCOCC2)cc(OC)c1OC(=O)Cc1ccccc1	-12%	12%	12%	43	6%	-2%
COC(=O)C1=C(c2ccccc2)C[C@@H]2CC[C@H]1N2C(=O)NCCCOC(C)C	2%	11%	.	23	18%	-8%
CC(C)CN1CCC2(CC1)CCN(C(=O)Oc1ccccc1)CC2	-1%	.	.	.	.	1%
NCCc1c(Cc2ccccc2)[nH]c2ccccc12	-23%	-12%	.	-26	-4%	?
COc1ccc(NC(=O)N2CCN(c3nc(-c4cccc(OC)c4)cs3)CC2)cc1	23µM*	?	18µM*	-93*	-10%	18µM*
Cc1nn(CC(C)C)c(Cl)c1C(=O)O	-10%	3%	14%	3	0%	-2%
O=S(=O)(c1ccc(Cl)cc1)N1CCC(n2cnc3cc(C(F)(F)F)ccc32)CC1	?	13%	.	-30	3%	?
O=P(c1ccccc1)(c1ccccc1)N(c1ccccc1)c1ccccc1	2.9µM*	?	-29%	12	-13%	4.6µM*
CCCNC(=O)c1c(N)n(Cc2ccc3c(c2)OCO3)c2nc3ccccc3nc12	-4%	-2%	?	0	0%	-9%
CC(=O)c1ccc2c(c1)C1C(Cl)C(Sc3ccccc3[N+](=O)[O-])CC1C(c1ccccc1[N+](=O)[O-])N2 (configuration not stated)	10µM*	-17%	4.1µM*	-20	-14%	13µM*
CCCN1CCc2cccc3c2[C@H]1Cc1ccc(O)c(O)c1-3	-85%	23µM*	.	-3	3.3µM*	?
